This is part of a sample that, as a whole, favours compounds with a hit. Of some 83,000 tested, about 20% had one in any assay.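 Growth was measured after 48 h exposure to one concentration of compound in 96-well plates. Values under 10 count as active.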 A number with no mark means an inactive call. Activity calls are given as the source filed them.

Among the test systems are DU-145 prostate; K-562 leukemia; MALME-3M melanoma; MDA-MB-231 breast; RXF 393 renal; SF-268 CNS; SF-295 CNS; SF-539 CNS; UACC-257 melanoma; M14 melanoma; HCT-15 colon; HT29 colon; SNB-75 CNS; SNB-19 CNS; U251 CNS; PC-3 prostate; SK-MEL-5 melanoma; UACC-62 melanoma; LOX IMVI melanoma; SK-MEL-28 melanoma.
Holding throughout (assay): NCI-60 one-dose screen, 48 h (100 = growth as untreated, 0 = no growth, -100 = all killed)
Common to all, as to settings: 10 µM unless noted

For `COc1ccc(-c2cc(C(=O)Oc3ccc(C=O)cc3OC)nn2-c2ccc(S(C)(=O)=O)cc2)cc1`, the growth was 110% in the experiment with DU-145 prostate; 96.1% with K-562 leukemia; 105% with MALME-3M melanoma; 94.3% in the experiment with MDA-MB-231 breast; 122% with RXF 393 renal; 103% with SF-268 CNS. Moreover, the growth in the experiment with SF-295 CNS was 110%; in the experiment on SF-539 CNS, 106%; with UACC-257 melanoma, 115%; with M14 melanoma, 117%; in the experiment with HCT-15 colon, 81.9%; in the experiment on HT29 colon, 110%. The growth in the experiment on SNB-75 CNS was 99.9%; in the experiment on SNB-19 CNS it was 94.5%; in the experiment with U251 CNS, 101%; with PC-3 prostate, 90.7%; in the experiment with SK-MEL-5 melanoma, 98%; in the experiment with UACC-62 melanoma, 88%. In addition, the growth with LOX IMVI melanoma was 90.1%; in the experiment on SK-MEL-28 melanoma, 117%.
`N#CC1=C(c2cccs2)Nc2c(c(-c3ccccc3)nn2-c2ccccc2)C12C(=O)Nc1ccc(Cl)cc12` (stereo not given): the growth in the experiment on DU-145 prostate was 50.5%; in the experiment with K-562 leukemia, 11.1%; in the experiment with MALME-3M melanoma, 76.3%; in the experiment on MDA-MB-231 breast it was 21.5%; with RXF 393 renal, -11.4% (active); in the experiment with SF-268 CNS, 23.2%. The growth was 12.9% with SF-295 CNS; 20.5% with SF-539 CNS; 63.5% in the experiment with UACC-257 melanoma; 16.5% in the experiment with M14 melanoma; 10.5% in the experiment on HCT-15 colon; 14.4% in the experiment on HT29 colon. Besides, the growth in the experiment with SNB-75 CNS was 36.9%; in the experiment on SNB-19 CNS it was 13.4%; in the experiment on U251 CNS it was 16.2%; with PC-3 prostate, 12.8%; in the experiment with SK-MEL-5 melanoma it was 25.1%; in the experiment with UACC-62 melanoma it was 15.4%. Also, the growth in the experiment with LOX IMVI melanoma was 25.8%; in the experiment on SK-MEL-28 melanoma, 41.8%.
Consider `CC1=C(C(=O)OCc2ccccc2)C(c2ccc(N(C)C)cc2)n2c(nc3ccccc32)N1` (stereo not given), for which the growth was 99.6% with DU-145 prostate; 58% with K-562 leukemia; 75.9% with MALME-3M melanoma; 91.6% in the experiment on MDA-MB-231 breast; 74.6% in the experiment on RXF 393 renal; 81.7% in the experiment on SF-268 CNS. Moreover, the growth in the experiment with SF-295 CNS was 57.3%; with SF-539 CNS it was 86.4%; in the experiment on UACC-257 melanoma, 85.7%; in the experiment with M14 melanoma, 80.4%; in the experiment on HCT-15 colon it was 71.4%; in the experiment on HT29 colon, 100%. In addition, the growth in the experiment with SNB-75 CNS was 61.2%; with SNB-19 CNS it was 86.2%; in the experiment on U251 CNS it was 90.4%; with PC-3 prostate, 80.8%; with SK-MEL-5 melanoma, 71.7%; with UACC-62 melanoma, 42%. Further, the growth was 75.7% in the experiment with LOX IMVI melanoma and 79.9% with SK-MEL-28 melanoma.
Regarding `COc1ccc(-c2cc(C)nc3[nH]c(=O)sc23)cc1`, the growth in the experiment on DU-145 prostate is 67.3%; in the experiment on K-562 leukemia it was 62.5%; in the experiment on MALME-3M melanoma, 95.2%; in the experiment on MDA-MB-231 breast it was 34.6%; with RXF 393 renal, 57%; with SF-268 CNS, 69.4%. The growth in the experiment with SF-295 CNS is 45.7%; in the experiment on SF-539 CNS it was 49.5%; with UACC-257 melanoma, 95.3%; in the experiment with M14 melanoma, 98.5%; in the experiment on HCT-15 colon, 88.1%; in the experiment on HT29 colon, 93.3%. Besides, the growth in the experiment with SNB-75 CNS is -4.05% (active); in the experiment with SNB-19 CNS, 53.6%; with U251 CNS, 9.93% (active); in the experiment with PC-3 prostate, 81.3%; with SK-MEL-5 melanoma, 80.4%; in the experiment with UACC-62 melanoma it was 60.9%. Moreover, the growth in the experiment with LOX IMVI melanoma was 45.9%; in the experiment on SK-MEL-28 melanoma, 89.8%.
Turning to `N#Cc1c(-c2ccc(F)cc2)nc(SCc2ccc(F)cc2)nc1N1CCNCC1`, the growth with DU-145 prostate was -3.44% (active); in the experiment with K-562 leukemia, 0.722% (active); in the experiment with MALME-3M melanoma, -97.8% (active); in the experiment with MDA-MB-231 breast it was -93.6% (active); in the experiment with RXF 393 renal, -64.7% (active); with SF-268 CNS, 41.5%. Besides, the growth was -79.9% (active) in the experiment with SF-295 CNS; -98.9% (active) in the experiment on SF-539 CNS; -90.7% (active) with UACC-257 melanoma; -88.4% (active) with M14 melanoma; -42.8% (active) in the experiment on HCT-15 colon; -79.1% (active) in the experiment on HT29 colon. Besides, the growth in the experiment with SNB-75 CNS is 19.3%; in the experiment on SNB-19 CNS, 49.6%; with U251 CNS it was -95.5% (active); with PC-3 prostate, 11.3%; in the experiment with SK-MEL-5 melanoma it was -67.4% (active); with UACC-62 melanoma it was -91.6% (active). For the same compound, the growth in the experiment on LOX IMVI melanoma was -100% (active); in the experiment with SK-MEL-28 melanoma, -97.6% (active).
Turning to `COc1ccc(NC(=O)CSc2nnc(-c3ccc(-c4nc5ccc(Cl)cc5[nH]4)cc3)o2)cc1`, the growth with DU-145 prostate was 8.29% (active); with K-562 leukemia, 13.3%; with MALME-3M melanoma, 0.449% (active); with MDA-MB-231 breast, -30.2% (active); in the experiment on RXF 393 renal it was -37% (active); in the experiment with SF-268 CNS it was 45.4%. The growth was 43.8% with SF-295 CNS; -91.1% (active) with SF-539 CNS; 29% with UACC-257 melanoma; 13.5% in the experiment with M14 melanoma; 41.9% with HCT-15 colon; 47.8% in the experiment on HT29 colon. For the same compound, the growth with SNB-75 CNS is 5.21% (active); in the experiment with SNB-19 CNS, -29.2% (active); in the experiment with U251 CNS, -58% (active); with PC-3 prostate it was -20.7% (active); with SK-MEL-5 melanoma, 7% (active); in the experiment on UACC-62 melanoma, -32.6% (active). Also, the growth with LOX IMVI melanoma is -33.3% (active); in the experiment with SK-MEL-28 melanoma, -76% (active).
As to `Fc1ccccc1CNc1nc(SCCN2CCOCC2)nc2c1cnn2CC(Cl)c1ccc(Br)cc1` (stereo not given), the growth is 60.5% in the experiment on DU-145 prostate; 3.13% (active) with K-562 leukemia; -15.7% (active) in the experiment with MALME-3M melanoma; 12.6% in the experiment with MDA-MB-231 breast; -13.9% (active) in the experiment on RXF 393 renal; 41.4% in the experiment with SF-268 CNS. Also, the growth in the experiment with SF-295 CNS was -3.31% (active); in the experiment with SF-539 CNS, -3.45% (active); in the experiment on UACC-257 melanoma, 8.02% (active); with M14 melanoma it was 29%; with HCT-15 colon, -53.3% (active); in the experiment with HT29 colon, -33.6% (active). In addition, the growth is 50.1% with SNB-75 CNS; 52.6% in the experiment with SNB-19 CNS; 37.8% in the experiment with U251 CNS; 30.3% with PC-3 prostate; -76% (active) in the experiment with SK-MEL-5 melanoma; -4.51% (active) in the experiment on UACC-62 melanoma. Moreover, the results for the growth in the experiment on LOX IMVI melanoma and in the experiment on SK-MEL-28 melanoma were 1.88% (active) and 22%, respectively.

Source of the values: PubChem BioAssay (NCI).
